IMPase Li cell: IMPase inhibition in cells with lithium potentiation. 0.35% of 210,000 active. CHO-M1 cells, IP1 TR-FRET (IP-One), carbachol + lithium. Potency, µM (titrated, usually from 59.4 µM), for inactives: at the top dose activity, negative = IMPase inhibition, actives largely listed as inhibitors;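 note: IP1 builds up when IMPase is blocked and the TR-FRET signal falls; potency is the fitted concentration of half-maximal effect; plate controls were basal vehicle for no effect and high inhibitor control for full effect; nearly all actives have a fitted effect of over 50% in size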
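CHO cells stably expressing M1 receptor (2000/well, cultured 16–30 h) treated 30 min at 37C with compound plus low lithium. Cytosolic IP1 by TR-FRET (665/620 ratio and 620 channel) after 10 min lysis; AC50 by Hill fit.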
IMPase cell inh: cell-permeable inhibitors of inositol monophosphatase (IMPase) | P97697 | CHO-M1 cells, IP1 accumulation, HTRF TR-FRET ratio | inhibition (IP1 accumulation), % at 46.1 µM | 120,000 tested, under 10 active | AID 901; active = well fitted curve in the direction sought with a large enough effect in the signal ratio, not every such curve was filed as active; inconclusive = small, poorly fitted or top-dose-only effect, or a change in a side signal; inactive = no such curve, though single readings can be large or run the other way; the % refers to the signal ratio;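 note: cells stimulated with carbachol in lithium chloride buffer; plate controls were DMSO basal wells for no effect and reference inhibitor wells for full effect; higher means more IMPase inhibition seen as more IP1 and lower FRET ratio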
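Seeded CHO-M1 cells were dosed with compound at up to 46 uM, stimulated with carbachol for 30 min, then lysed in IP-One detection reagents. Higher IP1 lowers the TR-FRET signal.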
HPGD block: inhibitors of human 15-hydroxyprostaglandin dehydrogenase (HPGD). purified HPGD, NADH fluorescence kinetic, PGE2 substrate. Potency, µM, without a hit: at the highest dose activity change, negative = inhibition, usual class: inhibitors. P15428. 4.3% of 150,000 active; active = well fitted inhibition curve with a large enough effect, not every such curve was filed as active; inconclusive = small, poorly fitted or top-dose-only effect, or another doubt; inactive = no such curve, though single readings can be large or run the other way; note: potency is the fitted concentration of half-maximal effect
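20 nM HPGD preincubated 15 min at room temperature with compound in 50 mM Tris-HCl pH 8, 0.01% Tween 20. Started with 1 mM NAD+ and 30 uM prostaglandin E2; NADH fluorescence (360/450 nm) read 5 times over 30-s intervals, last minus first.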
ALOX12 inhib: inhibitors of human 12-lipoxygenase (ALOX12). purified 12-hLO, xylenol orange hydroperoxide absorbance. Potency, µM (titrated, usually from 57.1 µM), for the others: top-dose activity change, negative = inhibition, actives largely listed as inhibitors. 0.12% of 150,000 active; note: potency is the fitted concentration of half-maximal effect; nearly all actives have a fitted effect of over 55% in size
Target sequence (P18054 whole entry, looked up): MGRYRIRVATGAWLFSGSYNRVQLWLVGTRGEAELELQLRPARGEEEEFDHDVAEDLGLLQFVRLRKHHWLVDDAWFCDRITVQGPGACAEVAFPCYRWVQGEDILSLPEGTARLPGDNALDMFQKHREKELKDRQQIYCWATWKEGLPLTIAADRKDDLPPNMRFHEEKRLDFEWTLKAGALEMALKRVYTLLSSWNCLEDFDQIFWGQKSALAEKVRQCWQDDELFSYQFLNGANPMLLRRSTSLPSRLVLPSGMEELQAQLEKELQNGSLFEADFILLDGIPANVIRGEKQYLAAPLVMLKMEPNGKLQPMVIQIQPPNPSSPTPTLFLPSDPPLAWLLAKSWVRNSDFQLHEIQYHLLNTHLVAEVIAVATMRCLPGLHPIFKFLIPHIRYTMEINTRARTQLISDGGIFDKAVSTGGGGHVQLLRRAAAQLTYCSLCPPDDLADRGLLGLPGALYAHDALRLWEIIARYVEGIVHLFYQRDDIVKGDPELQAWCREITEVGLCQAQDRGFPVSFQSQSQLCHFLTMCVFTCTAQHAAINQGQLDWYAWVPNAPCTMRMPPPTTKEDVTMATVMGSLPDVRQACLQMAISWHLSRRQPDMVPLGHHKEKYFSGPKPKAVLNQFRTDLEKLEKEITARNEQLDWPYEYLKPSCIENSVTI
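150 nM 12hLO, 25 mM Hepes pH 7.0 + 0.01% Triton X-100; cpd preinc 15 min RT; 40 uM arachidonic acid, 30 min RT; Fe-XO 30 min; A573/A405 ratio as read-out.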
PNC assembly inh: blocks assembly of the perinucleolar compartment; PC3M PTB-GFP, PNC prevalence imaging, 16 h; active compounds read low; activity change (PNC), negative = inhibition, % at 10 µM; 3.1% of 140,000 active; AID 2417;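 active = readout at or below -70, meaning at least 70% loss of cells showing the perinucleolar compartment, a nuclear body marking cancer cells; inconclusive = readout between -30 and a set limit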;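 note: plate controls were DMSO wells for no effect and camptothecin positive control wells for full effect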
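PC3M cells stably expressing PTB-GFP, 750–1000 cells/well, treated 16 h at 37 °C with compound (23 nl of library stock), in duplicate. After paraformaldehyde fixation and Hoechst stain, imaged at 20x; PNC prevalence scored by image analysis.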
ALDH1A1 block: ALDH1A1 (human) enzyme inhibition | P00352 | Purified ALDH1A1, NADH fluorescence, propionaldehyde substrate | 7.3% of 220,000 active | Potency, µM (doses to about 75.3 µM), inactives show at the top dose activity, negative = inhibition, hits mostly inhibitors; active = well fitted inhibition curve with a large enough effect, not every such curve was filed as active; inconclusive = small, poorly fitted or top-dose-only effect, or another doubt; inactive = no such curve, though single readings can be large or run the other way;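 note: potency is the fitted concentration of half-maximal effect; plate controls were no enzyme wells and a reference inhibitor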
* hit, by the source's call; [ ] = another dose, or the depositor's remark. Shown are actives, neighbours in structure and some others; about 11% of the full set was active somewhere. Unless noted, calls come from the whole dose curve; as a rule, active = well fitted curve in the direction sought with a large enough effect; inconclusive = small, poorly fitted or top-dose-only effect, or another doubt; inactive = no such curve, though single readings can be large; an effect the other way counts as inactive or inconclusive. Unless noted, % is set by controls: 0 for no effect and ±100 for the full control effect.

What do the screens show for `Cc1cccc(NC(=O)Cn2c(=O)n(CC3CCC(C(=O)NCCc4ccccc4)CC3)c(=O)c3ccccc32)c1` (centres undefined)?
IMPase cell inh: 7.7

Results for Cc1ccc(-n2ncc(C(=O)N3CCc4ccccc4C3)c2NC(=O)c2ccco2)cc1C ?
IMPase Li cell: -10.9%; IMPase cell inh: inconclusive; HPGD block: inconclusive; ALOX12 inhib: -11.0%; PNC assembly inh: -7.1; ALDH1A1 block: 1µM*

What do the screens show for `O=C(O)CC(Sc1n[nH]c(=S)s1)C(=O)O` (centres undefined)?
ALDH1A1 block: 12.6µM*

What do the screens show for `c1ccc2c(-n3ccnc3)nc(-c3ccoc3)nc2c1`?
IMPase Li cell: 0.0%; HPGD block: -18.0%; ALOX12 inhib: -3.9%; ALDH1A1 block: -8.7%

What do the screens show for `CC(c1ccc(F)cc1)n1cc(C(=O)NCCN(C)C)nn1` (centres undefined)?
IMPase Li cell: 2.1%; ALDH1A1 block: 3.9%

How did COc1ncc2nc(CCc3ccccc3)c(=O)n(Cc3cccs3)c2n1 do in these assays?
IMPase Li cell: 9.2%; HPGD block: -13.1%; ALOX12 inhib: -8.4%; ALDH1A1 block: -18.3%

How did O=C(O)[C@H]1CN(CCCP(=O)(O)O)CCN1 do in these assays?
IMPase Li cell: 20.4%; IMPase cell inh: -1.9; HPGD block: -8.9%; ALOX12 inhib: -2.6%; ALDH1A1 block: 0.1%

Results for C/C(CC(=O)Nc1ccccn1)=N\NC(=O)c1ccc2ccccc2c1 ?
IMPase Li cell: 5.2%; HPGD block: -16.0%; ALOX12 inhib: -0.9%; PNC assembly inh: inconclusive; ALDH1A1 block: 5.62µM*

Results for COc1ccc(-n2nc(C(=O)NCC(=O)N3CCN(c4ccccn4)CC3)c3ccccc3c2=O)cc1OC ?
IMPase Li cell: 15.1%; ALDH1A1 block: -0.3%

Results for O=C(NC(NC(=S)Nc1c(Cl)cccc1Cl)C(Cl)(Cl)Cl)OCc1ccccc1 (centres undefined) ?
IMPase Li cell: 15.5%; HPGD block: -12.9%; ALOX12 inhib: -20.7%; PNC assembly inh: inconclusive; ALDH1A1 block: 10µM*

How did O=C1N[C@H](Cc2ccccc2)C(=O)N1Cc1cccc2ccccc12 do in these assays?
IMPase Li cell: 16.2%; HPGD block: -10.8%; ALDH1A1 block: 5.6%

What do the screens show for `COC1C(O)C(O)C(O)C(O)C1O` (centres undefined)?
IMPase Li cell: 3.2%; HPGD block: -1.0%; ALOX12 inhib: 3.2%; ALDH1A1 block: -6.7%

What do the screens show for `Cn1cccc1CC(=O)N/N=C/C=C/c1ccco1`?
IMPase Li cell: 0.8%; HPGD block: 15.8µM*; ALOX12 inhib: -4.1%; PNC assembly inh: inconclusive; ALDH1A1 block: 2.9%

Results for O=Cc1c(F)cccc1N1CCCC1 ?
IMPase Li cell: -0.9%; ALDH1A1 block: -1.6%

What do the screens show for `COc1ccc(NS(=O)(=O)c2ccc3oc(SC4CCOC4=O)nc3c2)cc1` (centres undefined)?
IMPase Li cell: 58.5%[38.3 µM]; IMPase cell inh: 10.1; HPGD block: 31.6µM*; ALOX12 inhib: -5.6%; PNC assembly inh: 14.1; ALDH1A1 block: 0.562µM*

What do the screens show for `Cc1cccn2c(CN(C)C3CCOC3)c(C(=O)N3CCCCC3)nc12` (centres undefined)?
IMPase Li cell: -1.7%; ALDH1A1 block: 5.0%

What do the screens show for `CCOC(=O)c1c(C)n(-c2ccccc2)c2ccc(OC(=O)c3cc(OC)cc(OC)c3)cc12`?
IMPase cell inh: -4.5

How did CN1OC2C(=O)N(c3ccccc3)C(=O)C2C1c1ccc(F)cc1 (centres undefined) do in these assays?
IMPase cell inh: -23.0; ALOX12 inhib: -0.2%; PNC assembly inh: 17.6; ALDH1A1 block: 8.91µM*

What do the screens show for `O=C1CCC(c2ccc(-n3ccnc3)cc2)=NN1`?
IMPase Li cell: 6.5%; IMPase cell inh: 1.5; HPGD block: -16.4%; ALOX12 inhib: -2.8%; ALDH1A1 block: 5.1%

Screening results: PubChem, National Center for Advancing Translational Sciences (NCATS)
